Molecules are shown by their SMILES. “And” between values parts separate entries of the source, which are not always exact repeats. Identical values can stand only once. The source made the active and inactive calls.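 Rule for the calls, unless noted: active = compounds whose cell count with miR-34 switched on is under 0.7 times the count with it off; inactive = the rest.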

Assay [1] in a line: sensitizers of A549 cells to miR-34 induction, primary screen, imaging, A549 dox-inducible miR-34, nuclei and caspase counts (AID 1347080). Note: test concentration not given here. Particulars: A549 miR-34 inducible, Hoechst nuclei count, 48 h.
A short description of assay [2]: survival rescue of mitochondrial mutant cells in low glucose, primary screen, MELAS cybrids, Rieske KO mouse fibroblasts, CellTiter-Glo (AID 1508586;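 active = mean z-score across replicates of 1.96 or higher in either the MELAS or the Rieske mutant cell line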;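 note: test concentration not given here; z relative to plate mean and SD of compound and empty wells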). On the technique in general: ATP-based viability assays read luminescence as a measure of living cells.
Assay [3] can be described thus: viability rescue of complex I mutant cybrids, primary screen, cell-based, galactose medium, ATP luminescence (AID 1645843;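 active = z-score of at least 1.8 in each of two replicates, scored against plate mean and spread of sample wells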;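 note: positive z means more ATP and so rescue of galactose-driven cybrid death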). As to conditions: complex I mutant cybrid cells, 72 h, stronger effect = higher value.
[4] abbreviates: stronger effect = lower value, cell number ratio, induced over uninduced.
Where [5] appears, read: measured here: relative caspase fold change +Dox/-Dox.
Setting [6] is: measured here: total cells with miR-34 induction, stronger effect = lower value.
Where [7] appears, read: measured here: total cells without miR-34 induction.
Where [8] appears, read: MELAS cybrid survival, CellTiter-Glo 48 h, stronger effect = higher value.
The mark [9] stands for this setting: Rieske KO mouse fibroblast survival, CellTiter-Glo 72 h.

Turning to `Cc1nsc(NC(=O)N(C)Cc2cn[nH]c2-c2ccc(F)cc2)n1`, the figures for the fold change in assay [1] (setting [4]) and in assay [1] (setting [5]) were 0.916 (inactive) and 0.879, respectively. The cell count in assay [1] (setting [6]) came to 9230; in assay [1] (setting [7]), 10100. The z-score in assay [2] (setting [8]) is 0.225 (inactive); in assay [2] (setting [9]) it was -0.278; in assay [3], -0.49 (inactive).

For the molecule `CCn1ncc(NC(=O)Cn2ccc(-c3ncnn3C)n2)n1`, the fold change in assay [1] (setting [4]) is 0.85 (inactive); in assay [1] (setting [5]), 1.24. Besides, the cell count stood at 8780 in assay [1] (setting [6]) and 10300 in assay [1] (setting [7]). Also, the z-score in assay [2] (setting [8]) was 0.204 (inactive); in assay [2] (setting [9]) it was -0.374; in assay [3], -0.5 (inactive).

Regarding `NCCCNc1ccccc1[N+](=O)[O-]`, the fold change in assay [1] (setting [4]) is 0.945 (inactive); in assay [1] (setting [5]), 0.463. Also, the results for the cell count in assay [1] (setting [6]) and in assay [1] (setting [7]) were 8170 and 8640, respectively. Besides, the z-score was -0.896 (inactive) in assay [2] (setting [8]), 0.0452 in assay [2] (setting [9]) and 0.19 (inactive) in assay [3].

As for `COc1ccccc1-c1ccc(C(=O)O)o1`, the fold change is 0.892 (inactive) in assay [1] (setting [4]) and 0.465 in assay [1] (setting [5]). The cell count in assay [1] (setting [6]) was found to be 8930; in assay [1] (setting [7]), 10000. Moreover, the results for the z-score in assay [2] (setting [8]), in assay [2] (setting [9]) and in assay [3] were -1.1 (inactive), 0.506 and 1.07 (inactive), respectively.

Turning to `COc1ccc2[nH]cc(CCC(=O)O)c2c1`, the figures for the fold change in assay [1] (setting [4]) and in assay [1] (setting [5]) were 0.879 (inactive) and 0.282, respectively. For the same molecule, the cell count stood at 8310 in assay [1] (setting [6]) and 9460 in assay [1] (setting [7]). Moreover, the values for the z-score in assay [2] (setting [8]), in assay [2] (setting [9]) and in assay [3] were 0.323 (inactive), -0.35 and 0.275 (inactive), respectively.

As to `Cc1cc(C(=O)N2CCc3[nH]nc(COc4ccccc4)c3C2)c(C)o1`, the fold change in assay [1] (setting [4]) is 0.899 (inactive); in assay [1] (setting [5]), 1.21. Further, the figures for the cell count in assay [1] (setting [6]) and in assay [1] (setting [7]) were 8460 and 9410, respectively. Moreover, the z-score in assay [2] (setting [8]) is -0.0896 (inactive); in assay [2] (setting [9]), -0.219; in assay [3] it was -0.42 (inactive).

As for `CC(C)C1=NOC(c2nc(-c3cccc4ccccc34)no2)C1` (stereo not given), the fold change in assay [1] (setting [4]) is 0.862 (inactive); in assay [1] (setting [5]), 1.54. Also, the cell count is 7930 in assay [1] (setting [6]) and 9200 in assay [1] (setting [7]). In addition, the z-score in assay [2] (setting [8]) is 0.244 (inactive); in assay [2] (setting [9]), 0.252; in assay [3], 2 (inactive).

With `CCc1cc(CN2CCN(C)C(CCO)C2)on1` (stereo not given), the fold change in assay [1] (setting [4]) was 0.907 (inactive); in assay [1] (setting [5]), 1.26. The cell count in assay [1] (setting [6]) was 8690; in assay [1] (setting [7]) it was 9580. Moreover, the z-score in assay [2] (setting [8]) was 0.702 (inactive); in assay [2] (setting [9]) it was -0.294; in assay [3] it was -0.59 (inactive).

With `O=C1CN(c2ccc(C(F)(F)F)cn2)CCN1Cc1ccc2c(c1)OCO2`, the figures for the fold change in assay [1] (setting [4]) and in assay [1] (setting [5]) were 0.887 (inactive) and 1.52, respectively. For the same molecule, the results for the cell count in assay [1] (setting [6]) and in assay [1] (setting [7]) were 8410 and 9480, respectively. The results for the z-score in assay [2] (setting [8]), in assay [2] (setting [9]) and in assay [3] were 0.169 (inactive), -0.106 and 2.96 (active), respectively.

Turning to `COc1ccc(-n2cccn2)c(-c2nnc3ccccn23)c1`, the fold change in assay [1] (setting [4]) is 0.89 (inactive); in assay [1] (setting [5]), 0.706. Besides, the cell count in assay [1] (setting [6]) turned out to be 8500; in assay [1] (setting [7]), 9550. Further, the z-score in assay [2] (setting [8]) is -0.172 (inactive); in assay [2] (setting [9]) it was -0.541; in assay [3], -0.55 (inactive).

Take `OCC1OC(Oc2cc(O)cc(C=Cc3ccc(O)cc3)c2)C(O)C(O)C1O` (stereo not given): the fold change is 0.967 (inactive) and 0.947 (inactive) in assay [1] (setting [4]); 1.94 and 0.831 in assay [1] (setting [5]). In addition, the cell count in assay [1] (setting [6]) is 9700 and 8270; in assay [1] (setting [7]), 10000 and 8720. Besides, the figures for the z-score in assay [2] (setting [8]), in assay [2] (setting [9]) and in assay [3] were -0.124 (inactive), -0.651 and 0.4 (inactive), respectively.

In the case of `CC(C)C(N)C(=O)OCCOCn1cnc2c(=O)[nH]c(N)nc21` (stereo not given), the fold change in assay [1] (setting [4]) is 0.946 (inactive) and 0.861 (inactive); in assay [1] (setting [5]), 1.94 and 0.803. Further, the cell count in assay [1] (setting [6]) was 9720 and 8030; in assay [1] (setting [7]), 10300 and 9320. Further, the z-score was -0.311 (inactive) in assay [2] (setting [8]), 0.593 in assay [2] (setting [9]) and 0.365 (inactive) in assay [3].

In the case of `OB(O)c1cc2ccccc2s1`, the figures for the fold change in assay [1] (setting [4]) and in assay [1] (setting [5]) were 0.864 (inactive) and 0.659, respectively. Moreover, the figures for the cell count in assay [1] (setting [6]) and in assay [1] (setting [7]) were 7300 and 8450, respectively. Besides, the z-score was -0.459 (inactive) in assay [2] (setting [8]), 0.539 in assay [2] (setting [9]) and 0.265 (inactive) in assay [3].

Take `CCc1nc(NC(=O)NC(c2ccccc2)c2ccccc2)nn1C`: the results for the fold change in assay [1] (setting [4]) and in assay [1] (setting [5]) were 0.893 (inactive) and 1.04, respectively. The results for the cell count in assay [1] (setting [6]) and in assay [1] (setting [7]) were 6610 and 7400, respectively. Besides, the z-score in assay [2] (setting [8]) was -0.352 (inactive); in assay [2] (setting [9]) it was -0.694; in assay [3] it was 1.48 (inactive).

For the molecule `Cc1cccc2c(C(=O)N3C4CCCCC3CCC4)cc(-c3cncnc3)nc12`, the fold change in assay [1] (setting [4]) was 0.922 (inactive); in assay [1] (setting [5]), 1.14. For the same molecule, the cell count in assay [1] (setting [6]) was 8060; in assay [1] (setting [7]), 8740. Moreover, the figures for the z-score in assay [2] (setting [8]), in assay [2] (setting [9]) and in assay [3] were 0.139 (inactive), -0.667 and -0.275 (inactive), respectively.

Turning to `CCN(CC)C(=O)[C@]1(c2ccccc2)CC1CN` (stereo not given in full), the fold change in assay [1] (setting [4]) was 0.994 (inactive) and 0.915 (inactive); in assay [1] (setting [5]), 2.55 and 0.784. Besides, the cell count in assay [1] (setting [6]) is 10600 and 8120; in assay [1] (setting [7]), 10700 and 8880. For the same molecule, the z-score in assay [2] (setting [8]) was -0.247 (inactive); in assay [2] (setting [9]), -0.165; in assay [3], 0.315 (inactive).

Consider `COc1ncccc1-c1cnn(CC(=O)Nc2cc(-c3ccccn3)nn2C)c1`, for which the fold change in assay [1] (setting [4]) was 0.961 (inactive); in assay [1] (setting [5]) it was 0.557. For the same molecule, the cell count in assay [1] (setting [6]) was found to be 9520; in assay [1] (setting [7]), 9900. Besides, the z-score in assay [2] (setting [8]) was -0.417 (inactive); in assay [2] (setting [9]), 0.201; in assay [3] it was -0.56 (inactive).

With `COc1ccc(F)c(-c2cccc(N)n2)c1`, the fold change in assay [1] (setting [4]) was 0.864 (inactive); in assay [1] (setting [5]), 1.37. Further, the cell count in assay [1] (setting [6]) was 8940; in assay [1] (setting [7]) it was 10300. Moreover, the z-score is -0.0723 (inactive) in assay [2] (setting [8]), -0.237 in assay [2] (setting [9]) and -0.555 (inactive) in assay [3].

Turning to `Cc1nn(C)c(C)c1-c1ccnc(N2CCCC2c2nc(-c3cccnc3)no2)n1` (stereo not given), the fold change is 0.869 (inactive) in assay [1] (setting [4]) and 1.21 in assay [1] (setting [5]). Also, the cell count in assay [1] (setting [6]) is 6880; in assay [1] (setting [7]) it was 7910. Moreover, the z-score in assay [2] (setting [8]) is -0.00142 (inactive); in assay [2] (setting [9]) it was 0.462; in assay [3], -0.385 (inactive).

`CS(=O)(=O)c1ccc(C(=N)N)cc1`: the figures for the fold change in assay [1] (setting [4]) and in assay [1] (setting [5]) were 0.887 (inactive) and 0.391, respectively. The cell count is 8670 in assay [1] (setting [6]) and 9770 in assay [1] (setting [7]). Moreover, the z-score in assay [2] (setting [8]) is 0.807 (inactive); in assay [2] (setting [9]) it was -0.298; in assay [3], 0.2 (inactive).
